Shown is part of a subset that was picked to be rich in hits.
miR-122 inh – raises miR-122 sensor activity in Huh7 cells. Huh7 psiCHECK-miR122 Renilla luciferase sensor, 48 h. activation, % at 12.5 µM. 340,000 tested, 0.14% active;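 active = mean activation of 30% or more, with every replicate also reaching 30%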;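 also: higher luciferase signal means stronger suppression of miR-122 activity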
Large screens that a line does not name were inactive.

CC(C)C#Cc1ccc2c(c1)O[C@H](CN(C)C(=O)CN(C)C)[C@@H](C)CN([C@H](C)CO)S2(=O)=O	none
COCC#Cc1cnc2c(c1)C(=O)N([C@H](C)CO)C[C@@H](C)[C@@H](CN(C)C(=O)Nc1ccc(OC)cc1)O2	none
CCC(=O)N(C)C[C@@H]1Oc2cc(C#C[C@@H](C)O)ccc2S(=O)(=O)N([C@@H](C)CO)C[C@@H]1C	none
COc1ccc(NC(=O)N2CCCCN3[C@@H](CO)[C@H](c4ccc(C#CCC(C)C)cc4)[C@@H]3C2)cc1	miR-122 inh 33
CCOc1ccc(-c2cc(N)n(S(=O)(=O)c3ccc(OC)c(OC)c3)n2)cc1	none
CCCNC(=O)N(C)C[C@@H]1Oc2ncc(C#C[C@@H](C)O)cc2C(=O)N([C@H](C)CO)C[C@@H]1C	none
C[C@@H]1CN([C@@H](C)CO)C(=O)Cc2cc(NC(=O)Nc3ccc(C(F)(F)F)cc3)ccc2O[C@H]1CN(C)CC1CCCCC1	miR-122 inh 31.5
C/C=C/c1cnc2c(c1)C(=O)N([C@@H](C)CO)C[C@@H](C)[C@H](CN(C)C(=O)Cc1cccnc1)O2	none
CCNC(=O)C[C@H]1CC[C@H]2[C@@H](COc3ccc(NC(=O)c4ccccc4)cc3C(=O)N2C)O1	miR-122 inh 50.0
COc1ccccc1C(=O)Nc1ccc2c(c1)C(=O)N(C)[C@H]1CC[C@H](CC(=O)NCc3ccc(Cl)c(Cl)c3)O[C@H]1CO2	none
C[C@@H]1CN([C@@H](C)CO)S(=O)(=O)c2ccc(-c3cccc(C#N)c3)cc2O[C@@H]1CN(C)C(=O)Nc1ccccc1F	none
C[C@@H]1CN([C@H](C)CO)C(=O)Cc2cc(NC(=O)Nc3ccccc3)ccc2O[C@@H]1CN(C)C(=O)Nc1cccc2ccccc12	none
COc1cccc(C#Cc2ccc3c(c2)O[C@@H](CN(C)S(=O)(=O)c2ccccc2F)[C@H](C)CN([C@@H](C)CO)S3(=O)=O)c1	none
CC(C)C#Cc1ccc2c(c1)O[C@@H](CN(C)C(=O)c1ccccc1)[C@H](C)CN([C@H](C)CO)S2(=O)=O	none
CCCCNc1cc(C)nc(NCc2ccccc2)n1	miR-122 inh 41.0
CCCN1C[C@@H](C)[C@@H](OC)CN(C)C(=O)c2ccc(NC(=O)COC)cc2OC[C@H]1C	none
CN(C)CCNc1nc2sc3c(c2c(=O)n1CCc1ccccc1)CCCCC3	miR-122 inh 32.4
C[C@H]1CN([C@@H](C)CO)C(=O)c2cc(/C=C/c3ccccc3)cnc2O[C@@H]1CN(C)C(=O)Nc1ccccc1F	none
COCC#Cc1ccc2c(c1)O[C@@H](CN(C)C(=O)C1CCCCC1)[C@H](C)CN([C@@H](C)CO)S2(=O)=O	none
CCC(=O)N(C)C[C@H]1Oc2cc(-c3cccc(C#N)c3)ccc2S(=O)(=O)N([C@H](C)CO)C[C@@H]1C	none
CC(=O)N(C)C[C@H]1Oc2cc(/C=C/c3ccccc3)ccc2S(=O)(=O)N([C@H](C)CO)C[C@@H]1C	none
CC(=O)Nc1ccc(NS(=O)(=O)c2ccc3ccccc3c2)cc1	none
COc1ccc(-c2c(C(C)=O)c(C)nc3sc4c(c23)NC(c2ccccc2)NC4=O)cc1 (stereo not given)	miR-122 inh 36
COc1ccccc1NC(=O)N(C)C[C@H]1Oc2ncc(C#CCC(C)C)cc2C(=O)N([C@H](C)CO)C[C@@H]1C	none
C[C@@H]1CN([C@@H](C)CO)C(=O)c2cc(-c3cccc(C#N)c3)cnc2O[C@@H]1CN(C)C	none
C[C@@H]1CN([C@@H](C)CO)C(=O)c2cc(-c3cncnc3)cnc2O[C@H]1CN(C)CC1CCOCC1	none
CCCNC(=O)N(C)C[C@H]1Oc2ncc(C#CCC(C)C)cc2C(=O)N([C@@H](C)CO)C[C@H]1C	none
C[C@H](CO)N1C[C@H](C)[C@H](CN(C)C(=O)Nc2ccc(F)cc2)Oc2ncc(C#CCC3CCCC3)cc2C1=O	none
C[C@@H]1CN([C@@H](C)CO)C(=O)c2cc(C#C[C@@H](C)O)cnc2O[C@H]1CN(C)C(=O)CN(C)C	none
Cc1ccc(S(=O)(=O)N(C)C[C@@H]2Oc3ccc(NC(=O)Nc4ccc(C(F)(F)F)cc4)cc3CC(=O)N([C@H](C)CO)C[C@@H]2C)cc1	none
CCN(Cc1ccccc1)C(=O)c1[nH]c2ccc(OC)cc2c1C	none
O=C(Nc1ccccc1)N1C[C@H]2[C@@H](c3ccccc31)[C@@H](CO)N2C(=O)c1ccccn1	none
C/C=C/c1cnc2c(c1)C(=O)N([C@@H](C)CO)C[C@H](C)[C@H](CN(C)C(=O)Cc1cccnc1)O2	none
COCC(=O)N(C)C[C@@H]1Oc2cc(-c3cncnc3)ccc2S(=O)(=O)N([C@H](C)CO)C[C@H]1C	none
COCC#Cc1cnc2c(c1)C(=O)N([C@@H](C)CO)C[C@@H](C)[C@H](CN(C)C(=O)Nc1ccc(OC)cc1)O2	none
COCC(=O)Nc1ccc2c(c1)C(=O)N(C)[C@H]1CC[C@@H](CC(=O)O)O[C@H]1CO2	none
COc1cccc(-c2nn(-c3ccccc3)cc2CO)c1	miR-122 inh 34
C[C@@H]1CN([C@H](C)CO)S(=O)(=O)c2ccc(-c3cccc(C#N)c3)cc2O[C@H]1CN(C)Cc1ccccn1	none
C[C@H](CO)N1C[C@H](C)[C@H](CN(C)Cc2ccccc2F)Oc2ncc(-c3ccccc3F)cc2C1=O	none
C[C@H](CO)N1C[C@H](C)[C@H](CN(C)C(=O)Nc2ccccc2)Oc2ncc(C#Cc3ccc(F)cc3)cc2C1=O	none
C[C@H](O)C#Cc1cnc2c(c1)C(=O)N([C@@H](C)CO)C[C@@H](C)[C@@H](CN(C)C(=O)CN(C)C)O2	none
C/C=C/c1cnc2c(c1)C(=O)N([C@H](C)CO)C[C@@H](C)[C@H](CN(C)S(=O)(=O)c1ccc(C)cc1)O2	none
CO[C@H]1CN(C)C(=O)c2cc(NC(C)=O)ccc2OC[C@H](C)N(C(=O)c2ccccc2)C[C@H]1C	none
CC(=O)Nc1ccc2c(c1)C(=O)N(C)[C@H]1CC[C@@H](CC(=O)NCc3ccc(Cl)cc3)O[C@H]1CO2	none
COc1ccc(CN2CCc3c([nH]c4ccccc34)C2)c(OC)c1C	miR-122 inh 42
C[C@H](CO)N1C[C@H](C)[C@@H](CN(C)C(=O)Cc2ccccn2)Oc2ncc(/C=C/c3ccccc3)cc2C1=O	none
COCC#Cc1cnc2c(c1)C(=O)N([C@@H](C)CO)C[C@H](C)[C@H](CN(C)C(=O)C1CCOCC1)O2	none
CN(C)CCCNC(=O)C[C@@H]1CC[C@H]2[C@H](COc3ccc(NC(=O)c4cccc(F)c4)cc3C(=O)N2C)O1	miR-122 inh 41.7
C[C@@H]1CN([C@@H](C)CO)C(=O)c2cc(C#CC3(O)CCCC3)cnc2O[C@H]1CN(C)Cc1ccncc1	none
CCCNC(=O)N(C)C[C@H]1Oc2cc(C#Cc3cccc(F)c3)ccc2S(=O)(=O)N([C@H](C)CO)C[C@H]1C	none
COc1ccc(S(=O)(=O)N(C)C[C@@H]2Oc3cc(-c4cccc(F)c4)ccc3S(=O)(=O)N([C@H](C)CO)C[C@H]2C)cc1	miR-122 inh 39
COc1cccc(CNC(=O)C[C@H]2CC[C@@H]3[C@@H](COc4ccc(NC(C)=O)cc4C(=O)N3C)O2)c1	miR-122 inh 53.3
COc1ccc2[nH]c(=O)c(COC(=O)c3ccco3)cc2c1	miR-122 inh 30.8
COc1cccc(NC(=O)N(C)C[C@H]2Oc3cc(C#Cc4ccccc4)ccc3S(=O)(=O)N([C@H](C)CO)C[C@@H]2C)c1	none
C[C@@H]1CN([C@@H](C)CO)C(=O)c2cc(C#CC3CC3)cnc2O[C@@H]1CN(C)C	none
C[C@@H]1CN([C@@H](C)CO)S(=O)(=O)c2ccc(C#C[C@@H](C)O)cc2O[C@@H]1CN(C)C(=O)c1ccncc1	none
CCCNC(=O)N(C)C[C@H]1Oc2ncc(C#C[C@@H](C)O)cc2C(=O)N([C@H](C)CO)C[C@@H]1C	none

Bioassay records deposited in PubChem by Broad Institute.
